We go through 40 compounds from PubChem BioAssay (NCI).

This is part of a sample that, as a whole, favours compounds with a hit. Of some 83,000 tested, about 20% had one in any assay.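 Growth was measured after 48 h exposure to one concentration of compound in 96-well plates. Values under 10 count as active.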 A number with no mark means an inactive call. Activity calls are given as the source filed them.

In the test the test system is CCRF-CEM leukemia. Description: NCI-60 one-dose screen, 48 h (100 = growth as untreated, 0 = no growth, -100 = all killed). The following applies: 10 µM unless noted. On the procedure:
Growth inhibition of the CCRF-CEM human tumor cell line is measured as a screen for anti-cancer activity. Cells are grown in 96 well plates and exposed to the test compound for 48 hours. Compounds are tested at a single concentration, which is 10^-5 M for most compounds. The reported endpoint is percent growth (GI% or GIPRCNT), where numbers from 0 - 100% represent growth inhibition, and numbers from -100% - 0 represent cell death. For example, a value of 40 represents 60% growth inhibition. A value of 0 means no net growth occurred over the course of the experiment. A value of -40 indicates 40% of cells at the beginning of the experiment died by the end of the experiment. A value of -100 means all cells are dead at the end of the experiment.
NCI-60 Human Tumor Cell Lines Screen was performed using the standard one-dose NCI protocol, which is described in more detail at https://dtp.cancer.gov/discovery_development/nci-60/default.htm.
Compounds with GIPRCNT values below 10 were considered active. Activity score was based on GIPRCNT using the following formula: […]
Score is 0 for GIPRCNT values of 100 or above, 50 for GIPRCNT values of 0, and 100 for GIPRCNT values of -100.
As to `C=C(C)[C@@H]1CC[C@]2(C(N)=O)CC[C@]3(C)[C@H](CC[C@@H]4[C@@]5(C)C/C(=C/c6cccnc6)[C@H](O)C(C)(C)[C@@H]5CC[C@]43C)[C@@H]12`, the growth was 5.5% [100 µM] (active).
The value for `CC1Cc2c(ncnc2-n2cnc3ccccc32)N(C)c2ccccc21` (stereo not given) was 13%.
Take `O=C1CN(Cc2ccc(C(=O)NO)cc2)C(=O)[C@@H](Cc2ccccc2)N1`: the growth is 105%.
Regarding `CC(C)C1=NOC(=O)C1=Cc1cn(-c2ccco2)nc1-c1ccccc1`, the growth is 32.9%.
With `C=CCCCCCCCCC(=O)OC(C)C`, the growth is 2.8% (active).
As for `O=C1/C(=C\c2cccn2Cc2ccccc2)c2ccccc2N1c1c(Cl)cccc1Cl`, the figure is 92.9%; as for `CC(=O)Nc1ccc2nc3ccc(NC(C)=O)cc3[n+](-c3ccccc3)c2c1`, 73.1%; as for `C=C(C)[C@@H]1CC[C@]2(C(=O)NCCNCCNC(=O)OC(C)(C)C)CC[C@]3(C)[C@H](CC[C@@H]4[C@@]5(C)CCC(=O)C(C)(C)[C@@H]5CC[C@]43C)[C@@H]12`, 14.9% [100 µM].
On to `CCN(CC)c1ccc2cc(C(Nc3ccc(Cl)cc3)c3nnnn3C(C)(C)C)c(=O)oc2c1` (stereo not given), for which the growth is 93.5%.
Take `O=C1COCCN1c1ccc(Nc2nc(Cl)nc(N3CCOCC3)n2)cc1`: the growth is 97%.
The value for `CC1(C)[C@@H](NOCCCN)CC[C@]2(C)[C@H]3C(=O)C=C4[C@@H]5C[C@](C)(C(=O)O)CC[C@]5(C)CC[C@@]4(C)[C@]3(C)CC[C@@H]12` was 11.6% [100 µM]; that for `O=C(N/N=C/c1c(Cl)cccc1Cl)c1cccc(Nc2ccnc(C(F)(F)F)c2)c1` was 87.8%; that for `COc1cc(Cl)cc(-c2nn(C(=O)NS(=O)(=O)c3ccccc3)cc2-c2ccncc2)c1` was 94.6%.
Regarding `CCCCOC(=O)c1c(C)[nH]c(/C=C2\N=C(c3ccc[nH]3)C=C2OC)c1C`, the growth was 12.6%.
With `COc1cc(C)cc2oc3oc(=N)c(C(=O)c4ccccc4)cc3c(=O)c12`, the growth is 118%.
With `C[n+]1cccc(NC(=O)c2ccc3ccc4ccc(C(=O)Nc5ccc[n+](C)c5)nc4c3n2)c1`, the growth is 71.1%.
In the case of `CCCCCCCCCCCCCCNC(=O)Nc1ccc(Cl)c(Cl)c1`, the growth was 63.7%.
As for `C=C(C)[C@@H]1CC[C@]2(COCCC#N)CC[C@]3(C)[C@H](CC[C@@H]4[C@@](C)(CCCNCCC#N)[C@H](C(=C)C)CC[C@]43C)[C@@H]12`, the growth was 1.32% [100 µM] (active).
In the case of `N#CC1C(=O)NC(c2ccccc2[N+](=O)[O-])c2sc3c(F)cccc3c21` (stereo not given), the growth is 86.9%.
As for `Nc1ccc(Cl)c([N+](=O)[O-])c1`, the figure is 94%; as for `COc1cc(NCc2cn(-c3ccc(C(=O)O)cc3)nc2-c2ccc(C(=O)O)cc2)cc(OC)c1OC`, -17.9% (active); as for `C=C(CC(=O)OC)C(C)=O`, 118%.
With `CCCCC(CCCCCC(CCCC)C1NC(C)Cc2cc(OC)c(OC)cc21)C1NC(C)Cc2cc(OC)c(OC)cc21` (stereo not given), the growth was -43.3% (active).
As for `Cc1ccc(S(=O)(=O)Oc2ccc(Br)cc2Br)cc1`, the figure is 47.7%; as for `CCCN1CC(c2ccc(OC)c(OC)c2)=C(c2cn(C(=O)OCC)c3ccccc23)C1=O`, 78.8%.
As for `Cc1ccc(S(=O)(=O)NCCCNc2nccc(-c3c(-c4cccc(F)c4)nc4occn34)n2)cc1`, the growth is 42.2%.
`COc1ccc(/C=C2\N=C(Nc3ccccc3)N(NC(=O)c3ccccn3)C2=O)cc1`: the growth is 99.2%.
The value for `O=C(Nc1ccc(Nc2ccncc2)cc1)c1ccc([N+](=O)[O-])cc1` was 1.05% (active).
As for `Nc1cccc2c1C(=O)c1cccc(NC(=O)c3ccccc3)c1C2=O`, the figure is 12.6%; as for `CCCCOC(=O)c1cccc([N+](=O)[O-])c1`, 1.56% (active); as for `COCCCNc1nc(NC(=O)c2cc(OC)cc(OC)c2)cc(-c2cccnc2)n1`, 91.7%.
The value for `N#C/C(C(=O)c1ccccc1)=C1/C(=O)Nc2ccc(F)cc21` was 116%.
On to `CCOC(=O)C1=C(C(=O)c2ccc(Br)cc2)C(c2ccc(Br)cc2)NC(=S)N1` (stereo not given), for which the growth was 114%.
On to `O=S(=O)(NCc1ccccc1)c1ncnc2nc[nH]c12`, for which the growth was 83.1%.
As for `CCOc1ccc(/C=C(\C#N)c2cc3ccccc3[nH]2)cc1`, the growth is 63.4%.
In the case of `c1ccc(-c2nc(N3CCCNCC3)c3nc(-c4ccccc4)oc3n2)cc1`, the growth is 12.7%.
Regarding `C[C@]12CCc3nc(Nc4ccccc4)sc3C1=CC[C@@H]1[C@@H]2CC[C@]2(C)/C(=N/NC(N)=S)CC[C@@H]12`, the growth was 18.7%.
For the compound `COc1cc(NN=C(c2ccc(O)cc2)c2ccc(O)cc2)c([N+](=O)[O-])cc1[N+](=O)[O-]`, the growth is 103%.
Consider `Clc1ccc(N2CCN(CCCN3CCN(c4cccc(Cl)c4)CC3)CC2)cc1`, for which the growth is 58.9%.
Consider `CCOC(=O)n1cc(C2=C(c3ccc(OC)c(OC)c3)COC2=O)c2ccccc21`, for which the growth was 17.6%.
